Measurements: the supplement of paper PMC6555819

Tests used:
Assay in all cases: PBM binding z-score (relative to random genomic background probes); higher = stronger binding; sequences stand for … in GC…GCGATTGACAGCGTAGAATGAAGG
[1] = tested on: FXR:RXRa (NR concentration 270 nM, RXRa partner concentration 90 nM)
Method in brief: (§1)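 Binding buffer was PBS pH 7.4 with 2% milk, 0.02% Triton X-100, 1 mM DTT, 0.2 mg/mL BSA and 0.4 mg/ml salmon testes DNA. In it, ligand-free nuclear receptor dimers were incubated 1 h on custom Agilent 4×180K protein-binding microarrays carrying double-stranded probes. Antibodies against each partner (one per run) detected binding, and z-scores were calculated against random background probes after regression normalization of scanned fluorescence.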

[2] = tested on: LXRa:RXRa (NR concentration 270 nM, RXRa partner concentration 90 nM)
Method in brief: as §1

[3] = tested on: LXRa homodimer (NR concentration 270 nM)
Method in brief: as §1

[4] = tested on: LXRb:RXRa (NR concentration 270 nM, RXRa partner concentration 90 nM)
Method in brief: as §1

[5] = tested on: LXRb homodimer (NR concentration 270 nM)
Method in brief: as §1

[6] = tested on: PPARa:RXRa (NR concentration 270 nM, RXRa partner concentration 90 nM)
Method in brief: as §1

[7] = tested on: PPARg:RXRa (NR concentration 180 nM, RXRa partner concentration 90 nM)
Method in brief: as §1

[8] = tested on: PPARg:RXRa 270nM:90nM, anti-RXR (NR concentration 270 nM, RXRa partner concentration 90 nM)
Method in brief: as §1

[9] = tested on: PPARg:RXRa 30nM:10nM, anti-RXR (NR concentration 30 nM, RXRa partner concentration 10 nM)
Method in brief: as §1

[10] = tested on: PPARg:RXRa 90nM:30nM, anti-RXR (NR concentration 90 nM, RXRa partner concentration 30 nM)
Method in brief: as §1

[11] = tested on: PPARg:RXRa DBDmut IVT, anti-RXR (DBD mutation: RXRa K156A/R161A, NR concentration 270 nM, RXRa partner concentration 90 nM)
Method in brief: as §1

[12] = tested on: PPARg:RXRa IVT, anti-PPARg (NR concentration 270 nM, RXRa partner concentration 90 nM)
Method in brief: as §1

[13] = tested on: PPARg DBDmut:RXRa IVT, anti-PPARg (DBD mutation: PPARg1 K132A/R137A, NR concentration 270 nM, RXRa partner concentration 90 nM)
Method in brief: as §1

[14] = tested on: PPARg DBDmut IVT, anti-PPARg (DBD mutation: PPARg1 K132A/R137A, NR concentration 270 nM)
Method in brief: as §1

[15] = tested on: PPARg homodimer (NR concentration 180 nM)
Method in brief: as §1

[16] = tested on: PXR:RXRa (NR concentration 270 nM, RXRa partner concentration 90 nM)
Method in brief: as §1

[17] = tested on: PXR homodimer (NR concentration 270 nM)
Method in brief: as §1

[18] = tested on: RARa:RXR (NR concentration 270 nM, RXRa partner concentration 90 nM)
Method in brief: as §1

[19] = tested on: RARa homodimer (NR concentration 270 nM)
Method in brief: as §1

[20] = tested on: RARb:RXRa (NR concentration 270 nM, RXRa partner concentration 90 nM)
Method in brief: as §1

Sequence	PBM binding z-score [1]	PBM binding z-score [2]	PBM binding z-score [3]	PBM binding z-score [4]	PBM binding z-score [5]	PBM binding z-score [6]	PBM binding z-score [7]	PBM binding z-score [8]	PBM binding z-score [9]	PBM binding z-score [10]	PBM binding z-score [11]	PBM binding z-score [12]	PBM binding z-score [13]	PBM binding z-score [14]	PBM binding z-score [15]	PBM binding z-score [16]	PBM binding z-score [17]	PBM binding z-score [18]	PBM binding z-score [19]	PBM binding z-score [20]
CGTCAAAGTTCGAGGTAACGTAACAGAAAGCAGC	1.32	1.25	0.0429	0.91	-0.403	1.74	1.36	1.98	0.481	1.36	0.256	0.878	-1.11	0.105	1.18	1.28	0.589	1.39	0.233	2.73
TCATATAGGTAAAAGGTGGAAGTCGGTGTGGTAA	0.924	0.974	0.29	1.22	0.619	3.71	6.89	7.1	6.28	7.79	5.75	3.56	0.901	0.975	2.35	0.586	0.623	1.18	1.17	0.885
TCATATAGGTAAATGCTAGGTGAAATTCCGATCT	0.456	0.522	-0.0474	0.729	0.187	1.17	0.929	2.31	3.86	3.3	3.98	2.41	0.621	1.13	1.04	0.404	0.241	0.848	1.28	0.363
CGTCCAAGGTCAAAGGTTAGTGAAGAGATGACGG	7.74	5.92	1.42	5.09	1.54	6.47	8.94	7.84	7.41	8.3	3.36	4.86	2.1	1.08	6	6.05	1.47	7.8	1.93	5.22
CCCACTGGGCCAAAAAGGTCATTGATGCCGATAA	3.49	4.24	3.22	4.01	0.236	4.45	3.06	4.19	1.38	3.23	2.99	4.17	-1.05	-0.939	3.72	4.91	4.6	5.4	1.88	4.02
ATACGAAGGTGATCGTGAGGTCGTTGATACTAAC	1.79	1.18	0.283	0.729	-0.403	1.47	0.5	0.532	0.382	0.531	0.525	0.827	0.418	-0.452	0.589	2.82	1.23	2	0.134	1.29
CGACCAAGGTGAACAAGGTCGTTGATTACTATTC	1.09	1.16	-0.248	1.83	-0.531	2.54	1.27	1.29	-0.0265	0.643	1.95	2.6	-0.104	-0.33	0.615	2.45	1.03	1.99	0.125	2.22
ACAGACAGGTGATGAAGGTAACTGAGGCTATCAT	0.003	-0.0614	-0.296	-0.234	-0.411	0.0902	0.558	0.0724	-0.0753	0.0172	0.31	0.434	0.949	0.0407	0.301	-0.124	0.0874	0.438	0.583	0.369
GCTGCTAGGTCAACTGATCGTCAGCTAAAGCTCG	4.12	2.74	-0.171	1.86	-0.26	3.62	2.54	3.43	0.361	2.23	4.99	4.1	0.249	-0.779	0.899	1.23	-0.904	2.14	-0.582	4.19
CAAACTAGGTCTAAGGTCAAAGTCGAGCCAACCA	5.18	4.6	2.94	4.32	1.16	6.52	10.5	9.19	9.22	10.2	3.97	5.92	1.31	0.848	2.46	4.42	1.59	4.7	1.21	4.14
AGAATGAGGTTACTAAGATCAGGGAATTGCGGTC	1.46	1.24	-0.205	0.978	-0.137	2.62	2.35	2.48	0.629	1.7	4.08	3.37	0.676	0.112	0.638	0.828	0.241	1.37	-0.455	1.74
TCTATTAGTTCATTAGGGCAACCGAAACAGCGGA	1.12	1.73	1.56	1.29	1.34	2.47	1.21	2.92	3.81	3.34	2.92	2.95	1.5	1.13	1.3	1.75	1.7	1.2	1.45	2.64
CAAACTAGGTCACGAAATGTCAAAGTCGAATGAC	4.45	5.4	1.06	3.49	0.702	5.42	9.32	7.56	6.2	7.61	8.65	9.32	6.88	5.58	3.3	2.74	0.475	3.64	1.83	4.39
CCTTACGGGTCACTCCAGGTTATAGCCTCGGAGT	4.87	7.57	1.87	5.01	0.105	4.56	3.61	3.83	1.17	2.46	2.45	3.8	-1.39	-0.526	1.18	4.66	0.0423	3.43	0.55	3.64
AGTCAAAGTTCAGGTCGAGGTAACGTAAAGCACG	4.82	4.08	1.87	2.47	0.819	3.6	4.74	4.74	2.07	3.97	-0.195	2.16	0.434	0.251	2.76	3.53	2.14	3.43	1.49	4.47
GCAGACAGGTGAAACGCAGGAAACTCAGGGTGGC	-0.517	-0.226	-0.695	-0.346	-1.08	0.952	0.592	-0.351	-0.59	-0.582	0.874	0.378	-0.857	-0.37	-0.537	-0.387	-0.338	-0.0101	-0.25	0.527
CCAACTGGGGCAAGGTTACCATAACGCACAGCCA	0.213	0.726	-0.0339	0.872	-0.862	2.49	4.28	4.62	2.01	4.22	5.12	5.51	0.138	-0.27	0.543	0.378	0.0268	0.879	0.291	1.78
AATAGCAGGCCAAGTTTGGGTCACTCAAACAAAG	0.16	0.399	-0.166	0.913	-0.947	1.72	0.314	0.478	-0.511	0.171	1.2	1.95	-0.692	-0.417	0.551	1.05	-0.42	1.79	-0.848	1.98
CCGACTGGGGAAAAGGTTACCATACTCAGTACGA	0.132	0.716	-0.0897	1.29	-0.67	3.82	6.95	7.47	6.02	8.23	0.816	2.89	-0.258	-0.129	1.18	0.978	-0.181	1.8	0.0679	1.59
CTTCGGAGGACAGAAGGTCAGAGCTGTCCGCTTT	1.6	1.84	-0.0247	0.975	-0.772	1.85	-0.0897	1.07	-0.905	0.484	0.227	0.203	-0.826	-2.02	1.51	1.56	-0.691	2.18	-0.152	3.17
TCGAGTAGGTTACCAATGGGGGATTCAGCTTTCT	0.454	1	-0.159	2.46	5.29	1.74	0.645	2.31	1.35	2.08	3.04	3.87	3.52	5.09	0.376	1.15	-0.444	1.17	-0.393	1.06
GCGACTGGGGCATCAGCAGGTTAACATAACTTAA	-0.169	-0.338	-0.456	1.01	-0.643	1.27	1.18	1.16	0.116	0.609	3.98	3.26	-0.488	-1.04	0.292	0.289	-0.239	0.486	-0.18	0.898
CCGAGTAGGTTATGGGGCGTTCAGGCAACGGTGA	0.244	0.548	-0.0765	0.47	-0.285	1.67	2.44	3.87	1.97	3.39	2.68	2.65	-0.225	-0.53	0.696	-0.0536	-0.251	0.233	-0.0281	0.904
GCTCGGAGGATAAGGTCAGAGCTTTGTCCGTAGA	2.22	1.66	-0.483	1.26	-1.34	2.62	0.136	1.3	-0.139	0.94	-0.248	0.29	-0.531	-1.51	0.565	1.86	-0.244	2.62	-0.904	3.29
CCTATTATTTGACCATAAGGGCAACCGAAGCTCG	1.29	0.777	1.8	1.02	1.25	0.882	0.551	0.728	0.155	0.461	0.801	1.15	0.688	1.57	3.21	0.9	2.77	1.05	4.4	1.64
CCGAGTAGGTTATAGGGCATTCAGGCAACGGTGA	0.59	0.988	0.388	0.765	-0.185	3.47	6.04	6.43	4.96	6.5	3.99	4.27	0.108	-0.169	1.05	0.219	-0.129	0.863	0.46	1.24
GCTTACGGGTCAAAGCTTATAGCATGAATAGAAT	6.25	3.79	-0.13	3.78	0.156	5.7	4.76	5.32	2.66	4.08	4.24	3.92	0.68	0.139	1.56	2.98	-0.218	4.44	-0.0595	3.83
GCAGACAGGTGAAACGCAGCTAACTCAGGGTGGC	-0.722	-0.436	-0.887	-0.728	-1.13	0.359	0.371	-0.353	-0.974	-0.585	0.771	0.278	-1.29	-0.6	-1.08	-0.921	-0.971	-0.616	-1.12	0.0872
CCGACTGGGGCTGAAAGGTTACCATACCATCCGG	0.294	0.581	-0.00145	0.846	-1.11	1.76	0.998	1.93	0.223	1.31	-0.623	-0.162	-1.05	-1.01	0.352	1.1	-0.23	1.85	-0.057	1.46
